Screen size: about 5,500 compounds; about 2,000 (36%) were called active. Another 18% or so got no clear call; they are omitted. No stated cut-off is given here; in the data, active means normalized growth mostly below about 0.91 (no sharp cut-off); inconclusive means no clear call, values can overlap the other calls; inactive means mostly above about 0.92. The list shows a part of the results.
Experiment: chemical genetic growth profiling, strain panel (AID 1159580);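 further: tested at 20 µM; growth read once vehicle control cultures reached saturation at 30 °C; 1 = growth at the plate median or of vehicle wells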
Conditions: S. cerevisiae deletion strains, growth OD
[1] = locus YAL013W, strain DEP1, stronger effect = lower value
[2] = locus YDL101C, strain DUN1, stronger effect = lower value
[3] = locus YDR150W, strain NUM1, stronger effect = lower value
[4] = locus YGR078C, strain PAC10, stronger effect = lower value
[5] = locus YHR030C, strain SLT2, stronger effect = lower value
[6] = locus YJL187C, strain SWE1, stronger effect = lower value
[7] = locus YNL153C, strain GIM3, stronger effect = lower value
[8] = locus YNL322C, strain KRE1, stronger effect = lower value
[9] = locus YPL055C, strain LGE1, stronger effect = lower value
[10] = locus YPL241C, strain CIN2, stronger effect = lower value
[11] = locus YAL040C, strain CLN3, stronger effect = lower value
[12] = locus YCL061C, strain MRC1 (second series), stronger effect = lower value
[13] = locus YDR363W, strain ESC2, stronger effect = lower value
[14] = locus YER002W, strain NOP16, stronger effect = lower value
[15] = locus YNL175C, strain NOP13, stronger effect = lower value
[16] = locus YNL197C, strain WHI3, stronger effect = lower value
[17] = locus YNL224C, strain SQS1, stronger effect = lower value
[18] = locus YOR083W, strain WHI5 (second series), stronger effect = lower value
[19] = locus YHR079C, strain IRE1, stronger effect = lower value
[20] = locus YJL095W, strain BCK1, stronger effect = lower value
[21] = locus YJR066W, strain TOR1, stronger effect = lower value
[22] = locus YLR113W, strain HOG1, stronger effect = lower value
[23] = locus YNL183C, strain NPR1, stronger effect = lower value
[24] = locus YOR231W, strain MKK1, stronger effect = lower value
[25] = locus YPL256C, strain CLN2, stronger effect = lower value

Measured: normalized growth

O=C(Nc1ccccc1C(=O)NC1CCCCNC1=O)c1cccs1 (centres undefined)
inactive: [1] 1 | locus YBR229C, strain ROT2, stronger effect = lower value 1.01 | [2] 1 | locus YDL134C, strain PPH21, stronger effect = lower value 1.01 | [3] 0.996 | locus YEL061C, strain CIN8, stronger effect = lower value 1.01 | [4] 1 | [5] 1.02 | locus YHR087W, strain rtc3, stronger effect = lower value 1.02 | [6] 1.01 | locus YJR043C, strain POL32, stronger effect = lower value 0.972 | locus YJR075W, strain HOC1, stronger effect = lower value 1.02 | locus YLR039C, strain RIC1, stronger effect = lower value 1.06 | locus YLR058C, strain SHM2 (second series), stronger effect = lower value 1 | locus YLR085C, strain ARP6, stronger effect = lower value 1.01 | locus YLR262C, strain YPT6, stronger effect = lower value 1.03 | locus YML094W, strain GIM5, stronger effect = lower value 1.02 | locus YMR219W, strain ESC1, stronger effect = lower value 1.01 | locus YMR263W, strain SAP30, stronger effect = lower value 1.01 | [7] 1 | locus YNL298W, strain CLA4 (second series), stronger effect = lower value 1.03 | [8] 1 | locus YNR030W, strain Alg12, stronger effect = lower value 1.02 | [9] 0.998 | [10] 1.03 | locus YPR135W, strain CTF4, stronger effect = lower value 1.01

O=C(O)[C@@H]1C[C@H](C(=O)O)N1
inactive: [11] 0.943 | [12] 0.984 | [13] 1.06 | [14] 0.988 | [7] 0.986 | [15] 0.99 | [16] 0.967 | [17] 0.965 | [8] 0.987 | [18] 0.973

O=C(NCc1ccco1)c1ccc(Oc2cc(Cl)cc(Cl)c2)o1
active: [22] 0.761
inactive: locus YAR019C, strain CDC15, stronger effect = lower value 0.961 | locus YBL105C, strain PKC1, stronger effect = lower value 0.96 | locus YBR135W, strain CKS1, stronger effect = lower value 0.964 | locus YBR136W, strain MEC1, stronger effect = lower value 0.964 | locus YBR160W, strain CDC28, stronger effect = lower value 0.967 | locus YDL017W, strain CDC7, stronger effect = lower value 0.969 | locus YDL028C, strain MPS1, stronger effect = lower value 0.967 | [2] 0.964 | locus YDL108W, strain KIN28, stronger effect = lower value 0.96 | locus YDL132W, strain cdc53, stronger effect = lower value 0.957 | locus YDL214C, strain PRR2, stronger effect = lower value 0.936 | locus YDR052C, strain DBF4, stronger effect = lower value 0.968 | locus YDR054C, strain cdc34, stronger effect = lower value 0.957 | locus YDR226W, strain ADK1, stronger effect = lower value 0.959 | locus YDR477W, strain SNF1, stronger effect = lower value 0.952 | locus YER123W, strain YCK3, stronger effect = lower value 0.932 | locus YER133W, strain GLC7, stronger effect = lower value 0.932 | locus YFL009W, strain cdc4, stronger effect = lower value 0.957 | locus YFL029C, strain CAK1, stronger effect = lower value 0.951 | locus YFR003C, strain YPI1, stronger effect = lower value 0.962 | locus YFR019W, strain FAB1, stronger effect = lower value 0.96 | locus YFR028C, strain CDC14, stronger effect = lower value 0.957 | locus YGR040W, strain KSS1, stronger effect = lower value 0.948 | locus YGR052W, strain FMP48, stronger effect = lower value 0.95 | locus YGR092W, strain DBF2, stronger effect = lower value 0.957 | [5] 1.05 | [19] 1 | locus YHR082C, strain KSP1, stronger effect = lower value 0.994 | locus YHR205W, strain SCH9, stronger effect = lower value 0.952 | locus YIL147C, strain SLN1, stronger effect = lower value 0.964 | [20] 0.931 | locus YJL128C, strain PBS2, stronger effect = lower value 0.914 | locus YJL157C, strain FAR1, stronger effect = lower value 0.941 | locus YJR016C, strain ILV3, stronger effect = lower value 0.955 | locus YJR066W, strain TOR1 (second series), stronger effect = lower value 0.974 | [21] 1.03 | locus YKL048C, strain ELM1, stronger effect = lower value 0.939 | locus YKL067W, strain YNK1, stronger effect = lower value 0.945 | locus YKL101W, strain HSL1, stronger effect = lower value 0.917 | locus YKL193C, strain SDS22, stronger effect = lower value 0.958 | locus YKL203C, strain TOR2, stronger effect = lower value 1.01 | locus YLR133W, strain CKI1, stronger effect = lower value 0.931 | locus YLR403W, strain SFP1, stronger effect = lower value 0.968 | locus YML070W, strain DAK1, stronger effect = lower value 0.94 | locus YMR001C, strain CDC5, stronger effect = lower value 0.956 | locus YMR205C, strain PFK2 (second series), stronger effect = lower value 0.942 | locus YMR277W, strain FCP1, stronger effect = lower value 0.958 | locus YNL006W, strain LST8, stronger effect = lower value 0.971 | locus YNL020C, strain ARK1, stronger effect = lower value 0.939 | locus YNL161W, strain CBK1, stronger effect = lower value 0.967 | [23] 0.963 | locus YNL207W, strain RIO2, stronger effect = lower value 0.947 | locus YNL222W, strain SSU72, stronger effect = lower value 0.964 | locus YNL307C, strain MCK1 (second series), stronger effect = lower value 0.93 | locus YOL078W, strain AVO1, stronger effect = lower value 0.953 | locus YOL136C, strain PFK27, stronger effect = lower value 0.907 | locus YOR061W, strain CKA2, stronger effect = lower value 0.942 | locus YOR119C, strain RIO1, stronger effect = lower value 1.01 | [24] 0.883 | locus YOR329C, strain SCD5, stronger effect = lower value 0.965 | locus YPL031C, strain PHO85, stronger effect = lower value 0.942 | locus YPL153C, strain RAD53, stronger effect = lower value 0.969 | locus YPL204W, strain HRR25, stronger effect = lower value 0.941 | locus YPL209C, strain IPL1, stronger effect = lower value 0.961 | [25] 0.906 | locus YPR025C, strain CCL1, stronger effect = lower value 0.961 | locus YPR106W, strain ISR1, stronger effect = lower value 0.958 | locus YPR111W, strain DBF20, stronger effect = lower value 0.949 | strain NNK1, stronger effect = lower value 0.942 | strain TSCII, stronger effect = lower value 0.955

O=C(/C=C/c1ccccc1)O[C@H]1C[C@@H](O)[C@]2(O)C=CO[C@@H](O[C@@H]3O[C@H](CO)[C@@H](O)[C@H](O)[C@H]3O)[C@H]12
inactive: locus YAL021C, strain ccr4, stronger effect = lower value 0.996 | locus YAL026C, strain drs2, stronger effect = lower value 1.03 | locus YAL030W, strain snc1, stronger effect = lower value 1.03 | locus YBL061C, strain skt5, stronger effect = lower value 1.02 | locus YBR009C, strain hhf1, stronger effect = lower value 1.05 | locus YBR023C, strain chs3, stronger effect = lower value 1.02 | locus YBR171W, strain sec66, stronger effect = lower value 1.03 | locus YBR231C, strain swc5, stronger effect = lower value 1.03 | locus YBR279W, strain paf1, stronger effect = lower value 1.02 | locus YCL011C, strain gbp2, stronger effect = lower value 1.02 | locus YCL016C, strain dcc1, stronger effect = lower value 1.03 | locus YCL061C, strain MRC1, stronger effect = lower value 1.02 | locus YCL069W, strain vba3, stronger effect = lower value 1.03 | locus YCR088W, strain abp1, stronger effect = lower value 1.02 | locus YDL005C, strain med2, stronger effect = lower value 1.02 | locus YDL040C, strain nat1, stronger effect = lower value 1.03 | locus YDR001C, strain nth1, stronger effect = lower value 1.02 | locus YDR069C, strain doa4, stronger effect = lower value 1.03 | locus YDR137W, strain rgp1, stronger effect = lower value 1.03 | locus YDR159W, strain sac3, stronger effect = lower value 1.05 | locus YDR195W, strain ref2 1.01 | locus YDR297W, strain sur2, stronger effect = lower value 1.02 | locus YDR334W, strain swr1, stronger effect = lower value 1.03 | locus YDR335W, strain msn5, stronger effect = lower value 1.02 | locus YDR392W, strain spt3, stronger effect = lower value 0.927 | locus YEL003W, strain gim4, stronger effect = lower value 1.03 | locus YEL037C, strain rad23, stronger effect = lower value 1.02 | locus YEL061C, strain CIN8 (second series), stronger effect = lower value 1.01 | locus YER015W, strain faa2, stronger effect = lower value 1.02 | locus YER016W, strain bim1, stronger effect = lower value 1.03 | locus YER111C, strain swi4, stronger effect = lower value 1.03 | locus YER155C, strain BEM2 (second series), stronger effect = lower value 1.04 | locus YFR010W, strain ubp6, stronger effect = lower value 1.03 | locus YGL167C, strain pmr1, stronger effect = lower value 1.02 | locus YGL173C, strain kem1, stronger effect = lower value 1.03 | locus YGL227W, strain vid30, stronger effect = lower value 1.03 | locus YGL240W, strain doc1, stronger effect = lower value 1.04 | locus YGL253W, strain hxk2, stronger effect = lower value 1.03 | locus YHR013C, strain ard1, stronger effect = lower value 0.995 | locus YHR027C, strain rpn1, stronger effect = lower value 1.03 | [5] 0.902 | [19] 0.939 | locus YHR142W, strain chs7, stronger effect = lower value 0.998 | locus YJL092W, strain hpr5, stronger effect = lower value 1.02 | locus YJL095W, strain BCK1 (second series), stronger effect = lower value 1.03 | [20] 0.928 | locus YJL115W, strain asf1, stronger effect = lower value 1.03 | locus YJL129C, strain trk1, stronger effect = lower value 1.01 | locus YJL154C, strain vps35, stronger effect = lower value 1.02 | locus YJL164C, strain tpk1, stronger effect = lower value 1.01 | locus YJL166W, strain qcr8, stronger effect = lower value 1.03 | [6] 1.02 | [21] 0.92 | locus YKL160W, strain elf1, stronger effect = lower value 0.989 | locus YKR026C, strain gcn3, stronger effect = lower value 1.03 | locus YKR091W, strain srl3, stronger effect = lower value 1.02 | locus YLL001W, strain dnm1, stronger effect = lower value 1.02 | locus YLL026W, stronger effect = lower value 1.02 | locus YLL041C, strain sdh2, stronger effect = lower value 1.02 | locus YLR027C, strain aat2, stronger effect = lower value 1.02 | [22] 0.878 | locus YLR221C, strain rsa3, stronger effect = lower value 1 | locus YLR258W, strain gsy2, stronger effect = lower value 1.05 | locus YLR262C, strain YPT6 (second series), stronger effect = lower value 1.04 | locus YLR320W, strain mms22, stronger effect = lower value 1.02 | locus YLR342W, strain FKS1, stronger effect = lower value 1.02 | locus YLR357W, strain rsc2, stronger effect = lower value 1.02 | locus YLR370C, strain arc18, stronger effect = lower value 1.02 | locus YLR384C, strain iki3, stronger effect = lower value 1.03 | locus YML120C, strain ndi1, stronger effect = lower value 0.999 | locus YMR058W, strain fet3, stronger effect = lower value 1.02 | locus YMR125W, strain sto1, stronger effect = lower value 1.03 | locus YMR129W, stronger effect = lower value 1.02 | locus YMR205C, strain PFK2, stronger effect = lower value 1.06 | locus YMR231W, strain pep5, stronger effect = lower value 1.03 | locus YNL071W, strain lat1, stronger effect = lower value 1.02 | [23] 0.951 | locus YNL209W, strain ssb2, stronger effect = lower value 1.02 | locus YNL248C, strain rpa49, stronger effect = lower value 0.992 | locus YNL322C, strain KRE1 (second series), stronger effect = lower value 1.03 | locus YNR049C, strain mso1, stronger effect = lower value 1.03 | locus YOR001W, strain rrp6, stronger effect = lower value 1 | locus YOR070C, strain gyp1, stronger effect = lower value 1.03 | locus YOR080W, strain dia2, stronger effect = lower value 1.03 | locus YOR083W, strain WHI5, stronger effect = lower value 0.986 | locus YOR106W, strain vam3, stronger effect = lower value 1.01 | [24] 0.938 | locus YOR265W, strain rbl2, stronger effect = lower value 1.02 | locus YOR270C, strain vph1, stronger effect = lower value 1.03 | locus YOR290C, strain snf2, stronger effect = lower value 0.969 | locus YPL051W, strain arl3, stronger effect = lower value 1.01 | locus YPL078C, strain atp4, stronger effect = lower value 0.996 | locus YPL106C, strain sse1, stronger effect = lower value 1.04 | locus YPL240C, strain hsp82, stronger effect = lower value 1.02 | [25] 0.943

CCCC[N+]1(C)C2CC(OC(=O)[C@H](CO)c3ccccc3)CC1C1OC12 (some centres undefined)
inactive: [1] 1 | [11] 1.05 | [12] 0.996 | [3] 1 | [13] 0.999 | [14] 1.01 | [4] 0.989 | locus YGR229C, strain SMI1, stronger effect = lower value 1.02 | locus YMR307W, strain GAS1, stronger effect = lower value 0.976 | [7] 0.987 | [15] 1.02 | [16] 0.989 | [17] 0.99 | [8] 0.998 | [18] 0.99 | [9] 0.987 | [10] 1

— PubChem BioAssay AID1159580 (chemical genetic matrix, 2015)
